# Experimental data from PubChem BioAssay (EPA / NIEHS).
# Active and inactive are the calls of the source. Rule for the calls: active = hit-call score of the fitted dose curve at least 0.9, where 1 is the maximum; inconclusive = response in the unintended direction; inactive = score below 0.9.
# Target: Peroxisome proliferator-activated receptor gamma (Homo sapiens) (UniProt P37231)
# Test: OT_PPARg_PPARgSRC1_1440: Odyssey Thera (OT) 24-hour Protein-Complementation Assay for Peroxisome Proliferator-activated Receptor Gamma/ SRC-1 Co-activator (AID 2283388);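 note: nuclear to cytoplasmic ratio of reconstituted Venus YFP fluorescence in fixed imaged cells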
# Protocol: OT_PPARg_PPARgSRC1_1440 is a cell-based assay that uses HEK293T, a human kidney cell line, with measurements taken at 24 hours after chemical dosing in a 384-well plate.OT_PPARg_PPARgSRC1_1440 is one of one assay component(s) measured or calculated from the OT_PPARg_PPARgSRC1_1440 assay. It is designed to make measurements of protein fragment complementation, a form of binding reporter, as detected with fluorescence intensity signals by Protein-fragment Complementation technology.Data from the assay component OT_PPARg_PPARgSRC1_1440 was analyzed into 1 assay endpoint. This assay endpoint, OT_PPARg_PPARgSRC1_1440, was analyzed in the positive analysis fitting direction relative to DMSO as the negative control and baseline of activity. Using a type of binding reporter, measures of receptor for gain-of-signal activity can be used to understand the binding at the pathway-level as they relate to the gene PPARG. Furthermore, this assay endpoint can be referred to as a primary readout, because the performed assay has only produced 1 assay endpoint. To generalize the intended target to other relatable targets, this assay endpoint is annotated to the nuclear receptor intended target family, where the subfamily is non-steroidal.
# The OT PPARg/SRC-1 assay assessed receptor-chemical interactions using a rapidly maturing, intensely fluorescent mutant of YFP known as Venus, rationally dissected into two separate fragments. The fragments were obtained as follows: first, fragments coding for YFP1 and YFP2 (corresponding to amino acid residues 1-158 and 159-239 of the full length YFP, respectively) were generated by oligonucleotide synthesis (Blue Heron Biotechnology), and then PCR mutagenesis was used to generate the mutant fragments IFP1 and IFP2. Fusion constructs were transfected into HEK293T cells with a (Gly4Ser)2 linker between the PPARg/SRC-1 and YFP fragment genes to facilitate complementation when interacting proteins bring fragments into close proximity. The construct is transiently transfected in HEK293T cells 48 hours prior to treatment with test compounds. Cells are seeded into optical quality 384-well poly-D-lysine coated plates in MEM alpha medium (Invitrogen) supplemented with 10 percent FBS (Gemini Bio-Products) 1 percent penicillin and 1 percent streptomycin, and grown in 37C incubator equilibrated to 5 percent CO2. Cells are allowed to adhere for 24 hours prior to treatment with compounds of interest or controls for 24 hours. Cells are fixed in 4 percent formaldehyde and stained with Draq5 (BioStatus) to identify cells and subcellular compartment boundaries prior to signal detection. 8 Images per well were acquired on an Evotec Opera at 2 wavelengths (488 and 635nm), and the ratio of fluorescence in the nucleus relative to fluorescence in the cytoplasm (N/C Ratio) in the 488nm channel was calculated for a minimum of 350 cells per image.
# Peroxisome proliferator-activated receptor gamma (Homo sapiens), sequence (P37231 whole entry, looked up): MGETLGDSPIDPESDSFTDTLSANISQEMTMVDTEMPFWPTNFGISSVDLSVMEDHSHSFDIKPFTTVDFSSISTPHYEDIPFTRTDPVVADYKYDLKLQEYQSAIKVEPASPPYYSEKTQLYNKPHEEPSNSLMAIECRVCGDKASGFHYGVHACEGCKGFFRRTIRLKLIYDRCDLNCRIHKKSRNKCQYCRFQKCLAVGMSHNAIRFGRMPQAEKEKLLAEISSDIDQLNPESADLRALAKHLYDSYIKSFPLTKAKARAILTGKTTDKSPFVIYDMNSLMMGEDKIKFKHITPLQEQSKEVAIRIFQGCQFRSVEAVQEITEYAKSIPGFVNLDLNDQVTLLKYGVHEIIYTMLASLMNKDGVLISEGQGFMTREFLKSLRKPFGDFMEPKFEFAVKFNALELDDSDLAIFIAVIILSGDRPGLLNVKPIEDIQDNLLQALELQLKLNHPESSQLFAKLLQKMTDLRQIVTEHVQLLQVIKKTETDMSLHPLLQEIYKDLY
SMILES,outcome,AC50
COc1ccccc1N,inactive,
CC(O)(CS(=O)(=O)c1ccc(F)cc1)C(=O)Nc1ccc(C#N)c(C(F)(F)F)c1 (stereo not given),inactive,
O=C1c2ccccc2C(=O)C1C(=O)C(c1ccccc1)c1ccc(Cl)cc1 (stereo not given),,69.3 µM (active)
COc1ccc(N)cc1,inactive,
Clc1cccc(Cl)c1,inactive,
O=[N+]([O-])c1ccccc1O,inactive,
O=C(NC(=O)c1c(F)cccc1F)Nc1ccc(Cl)cc1,inactive,
Oc1c(Br)cc(Br)cc1Br,inactive,
N#Cc1cccnc1,inactive,
O=c1[nH]c(=O)n(Cl)c(=O)n1Cl,inactive,
O=C(N[C@H]1CN2CCC1CC2)c1ccc2c(c1)OCCO2,inactive,
CC(=Cc1ccccc1)[N+](=O)[O-],inactive,
N#CS,inactive,
O=C(NC(=O)c1c(F)cccc1F)Nc1cc(Cl)c(OC(F)(F)C(F)C(F)(F)F)cc1Cl (stereo not given),inactive,
O=[N+]([O-])c1ccc(Cl)c([N+](=O)[O-])c1,inactive,
O=C(O)C1(c2ccc3c(c2)OC[C@H](Cc2ccc(-c4ccccc4)cc2)[C@H]3O)CCCC1,inactive,
CCCCCCCCCCCCN(C)C,inactive,
O=CCCl,inactive,
N#CCC#N,inactive,
N#CCCC(Br)(C#N)CBr (stereo not given),inactive,

SMILES,outcome,AC50
COCCl,inactive,
CNC(=O)O/N=C/C(C)(C)S(C)(=O)=O,inactive,
Cc1cc(Cl)ccc1O,inactive,
CCC[CH2][Sn]([Cl])([Cl])[CH2]CCC,inactive,
CCC[CH2][Sn]([CH2]CCC)([CH2]CCC)[CH2]CCC,inactive,
CC1(C)[C@H](C(=O)O[C@H](C#N)c2cccc(Oc3ccccc3)c2)[C@@H]1/C=C(\Cl)C(F)(F)F,inactive,
O=C(O)COc1ccc(Cl)cc1,inactive,
CCOCn1c(-c2ccc(Cl)cc2)c(C#N)c(Br)c1C(F)(F)F,inactive,
Oc1cc(Cl)c(Cl)cc1Cl,inactive,
Cc1cc(Cl)ccc1OC(C)C(=O)O (stereo not given),inactive,
Nc1ccc(N)cc1,inactive,
C=CCN=C=S,inactive,
CC(C)N(C(=O)CCl)c1ccccc1,inactive,
Nc1ncn[nH]1,inactive,
CC(C)(C)c1ccccc1O,inactive,
O=c1nc(O)n(Cl)c(=O)n1Cl,inactive,
O=C(CBr)c1ccc(O)cc1,inactive,
COc1nn(C(=O)NS(=O)(=O)c2ccccc2OC(F)(F)F)c(=O)n1C,inactive,
O=S1(=O)OC(c2cc(Br)c(O)c(Br)c2)(c2cc(Br)c(O)c(Br)c2)c2ccccc21,,51.9 µM (active)
CN(N=O)C(N)=O,inactive,
